Laboratory results from the OligoGym collection.

Each sequence was assayed against LIMK2 (assay: pooled miR-30 sensor sort-seq; sequence = guide strand). Conditions: shRNA.
Also: reference of the scale not given here.

Sequence | sensor-assay potency score (higher = more potent)
ATCTGCTGTGAATAGCTGCTGG | -0.683
TTCTGAGATCTCCTCTTCCTGG | -0.852
TACAGCACACCAATGAACTTGA | -0.145
TTCACTTGCACAGTGGTGGCGT | 0.835
TTTCTTTCGTCCACACACTTGA | 0.0479
TCGAGTAACAGATTCCTCCTGG | 1.05

These sequences were tested against LIN54 in the same assay as above. Conditions: shRNA.

Sequence | sensor-assay potency score (higher = more potent)
TTTACAAGCAAAACATTCGTAA | -0.274
TTTCTTTAAAAGATAGTCCTTT | 0.288
TAAACATACTAGATTGAGGTGC | -0.0512
TAGTCTTTTAAAATCATTGAAT | -0.779
TACAACTATAGAGTCCTTGTAG | 0.323
TTTTAAGACATCCTGATCGTTT | -0.141
TTAGTAAGTACTACACAGGAAG | -0.992
TTATGTAACATTCTGTCTGCAG | 0.565
TACAATTTCAAACACAGTGATT | -0.963
TTGTCTGTCCTGTAACTGCTTT | -0.449

Each sequence was assayed against LIN7C in the same assay as above. Conditions: shRNA.

Sequence | sensor-assay potency score (higher = more potent)
TTTTGGTAGCTCAACAACTCGA | -0.544
TAACCTTTCCTTGTGCGGCTTT | 0.0216
TTGCTCTACAAATATCTCTCTC | -0.491
TTTTCTTACAATCATTGGCATT | -1.46
TCTACAAATATCTCTCTCCAGC | -1.02
TAGCGTTCGCTCTCACTTCAGG | -0.712
TTTCTTCTAAGACTTTGGGTGT | -0.276
TCTATCAGCAATTCCACCTGGA | 1.09
TTCACTTTGAAGGACTCTTTGC | -0.329
TAATATTGAATCCAAGGCCCTC | -0.834

The sequences below were run against LINGO4 in the same assay as above. Conditions: shRNA.

Sequence | sensor-assay potency score (higher = more potent)
TTATCTGCCACATCCAGGAGGT | -0.12
TAGCTGAGGTCCAATTCCTGGA | -0.789
TTCCACCTGGATGACTTCCAGC | -1.16
TTGCCAGACAGCCTCAAGGTGA | -1.39
ATATCCAGTTCTCTAAGCCTTA | -0.907
TAGCTCCTGGAGCCGCACCAGG | -1.44
TTTGACCCGACCTTTGCCCTTG | -0.241
TTGAGAGCTGGTTGTAGCTGAG | -0.0336
TGAGGTGGTACAGTGCTTGGAA | 0.431
TCTAGGACCCTTACTCTCCCAG | -0.898
ATCTAGGAAGAGAACAATCTGG | -0.599
TGTGATGTTTGACCCGACCTTT | -0.94
